Pf Dd2 growth: qHTS Primary assay for Inhibitors of Plasmodium falciparum Dd2 growth in vitro; hit rate 4.3% among 120,000; P. falciparum Dd2 growth, SYBR Green, 72 h; AID 1347417, 2020; Potency, µM (series often up to 28.9 µM), usual class: inhibitors; active means well fitted inhibition curve with a large enough effect; further: nearly all actives have a fitted effect of over 65% in size
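Readout: SYBR Green fluorescence, 485 nm excitation, 535 nm emission, after ~16 h lysis at 37C. Before that, Dd2-infected red cells (2.5% hematocrit) grew 72 h with compound, 29 uM top final concentration.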
A number is an active result; 0 = inactive; [ ] = another dose, or the depositor's remark. Shown is part of a subset that was picked to be rich in hits.

SMILES | Pf Dd2 growth
O=C(N[C@H](c1ccccc1)C1CC(O)C1)c1ccc(-n2cccn2)cc1 (some centres not stated) | 0
CCCCNC(=O)CC1N=C2c3ccccc3N=C(SCC(=O)NCc3ccccc3Cl)N2C1=O (configuration not stated) | 10µM
COc1ccc(CN2C(=O)[C@@H]3C[C@@H](CN3Cc3ccc(S(C)(=O)=O)cc3)Oc3ccccc32)cc1 | 0
CN(CC1CCOC1)C(=O)Nc1cccc(C(F)(F)F)c1 (configuration not stated) | 0[5.79 µM]
CCc1ccc(Cn2nnc(C(=O)Nc3ccc(C)cc3)c2N)cc1 | 0
CCN1CCN(c2cc(C)c3cc(NC(=O)/C=C/c4cccc(Cl)c4)ccc3n2)CC1 | 3.16µM
O=C1NCCCCCCN(S(=O)(=O)c2cccnc2)[C@H]2C[C@H](c3nc(-c4cccnc4)no3)C[C@@H]12 | 2.8µM
CC1(C)[C@H](Cc2cc(COc3ccccc3)on2)C[C@@H]1NC1CCOCC1 | 10µM
COc1cccc(N2C(=O)NC(=NC3CCCC3)C23CCCN(C(=O)c2ccccc2)C3)c1 (configuration not stated) | 0
COc1ccccc1OCC(=O)NC1CC(=O)N(c2ccc3c(c2)OCCO3)C1 (configuration not stated) | 0
COc1ccc(C(=O)N2CCN(c3cc(-c4ccc(Cl)cc4)[nH]n3)CC2)cc1OC | 0
O=C(Nc1ccc(F)cc1)C1CCN(C(=O)c2ncn3c2COC(c2ccccc2)C3)CC1 (configuration not stated) | 0
COC[C@H]1CCCN1C[C@H]1CN2CC[C@H]1C[C@@H]2CNC(=S)Nc1ccc(-n2cccn2)cc1 | 0
Cc1ccccc1-c1ccc2n(c1=O)C[C@H]1C[C@@H]2CN(Cc2cccs2)C1 | 0
O=C(c1ccc2c(c1)OCO2)N1CCN2C(=O)N(Cc3cccnc3)C[C@H]2C1 | 0
CC(C)c1ccc(NC(=O)C2CCN(S(=O)(=O)c3cccc4nonc34)CC2)cc1 | 0
Cc1ccc(N2C(=S)N[C@H]3[C@@H](O)[C@H](O)C[C@@H](C(=O)N4CCCCC4)[C@H]32)cc1 | 0
O=C(NCc1ccc(F)cc1)c1cc(Sc2ccc(F)cc2F)nc2ccccc12 | 0
Cc1noc(C)c1[S+](=O)([O-])N1CCC2(C1)C(=O)N(Cc1ccccc1)c1ccccc12 (configuration not stated) | 0
COc1ccc(Cl)cc1NC(=O)c1c(OC)cc(=O)n2c1CCCC2 | 0
c1ccc(-c2nc(CC3CCCNC3)no2)nc1 (configuration not stated) | 0
Cc1ccc(OCC(=O)Nc2ccc3nc(Nc4cccc(Cl)c4)cc(C)c3c2)cc1 | 0
COCCN1Cc2[nH]nc(-c3cccc(OC)c3)c2CC1=O | 0
CCc1cccc(C)c1NS(=O)(=O)c1cc(-c2cc(C)no2)ccc1C | 0
Cc1cc(C)cc(NC(=O)N2CCCC2c2nncn2C2CCCC2)c1 (configuration not stated) | 0
SMILES | Pf Dd2 growth
COc1ccc(C(=O)NC(C)c2nncn2C)cc1OC1CCN(C(C)=O)CC1 (configuration not stated) | 0
COc1ccccc1N1CCN(C(=O)c2cc(S(=O)(=O)N3CCC(C)CC3)cn2C)CC1 | 8.91µM
COc1cc(CNCCSc2nnnn2C)ccc1OCc1ccc(F)cc1 | 0
COc1ccc2[nH]c(C[C@@H]3C[C@@H](C(C)C)[C@H](CNC(=O)c4cccnc4)C=C3C)nc2n1 | 11µM
CC1CCN(S(=O)(=O)c2ccc3c(c2)c(=O)c(C(=O)NCc2ccc(Cl)cc2)cn3C)CC1 | 0
CCc1ccc(CNC(=O)c2ccc(CSc3nc4ccncc4n3Cc3ccccc3)cc2)cc1 | 10µM
COc1ccccc1CC(=O)NCc1cccnc1-n1cnc2ccccc21 | 0
Cc1ccc(-c2nc(CS(=O)CC(=O)N3CCN(c4ccccc4)CC3)c(C)o2)cc1 (configuration not stated) | 0
Cn1cnc(S(=O)(=O)N2CC(Oc3ccc(-c4nc(-c5ccccc5)no4)cc3)C2)c1 | 0[5.79 µM]
Cc1cccc(-n2nc(-c3c(C)nc4scc(CC(=O)NC(C)C(C)C)n4c3=O)cc2C)c1C (configuration not stated) | 0
Cn1cc(-c2cc(=O)c3ccnc(NCc4ccc(F)cc4)c3o2)cn1 | 0
COc1cc(-c2noc(C3CC(=O)N(c4ccc5c(c4)OCCO5)C3)n2)cc(OC)c1OC (configuration not stated) | 0
O=C(Cn1nc2n(c1=O)CCCCC2)Nc1ccccc1C(F)(F)F | 0
COc1ccc(OC)c(NC(=O)Cn2c(-c3ccc(Cl)cc3)nc(C)cc2=O)c1 | 0
Cc1cnc(CC2CCN(C(=O)C3CC3)CC2)n1Cc1ccccc1 | 6.3µM
CCOc1ccc(C(=O)c2cn(Cc3ccc(Cl)cc3)c3cc(OC)c(OC)cc3c2=O)cc1 | 7.9µM
CCc1ccccc1NC(=O)Cn1cc(C(=O)c2ccncc2)c(=O)c2cc(C)ccc21 | 0
CN(c1cc(=O)c2ccnc(-c3ccc(F)c(Cl)c3)c2o1)C1CCOCC1 | 0
COCC(=O)NC[C@H]1CCN(Cc2ccccc2OC)C[C@H]1N(C)C | 0
CCc1ccccc1Nc1cc(C(=O)NCCCN(C)C2CCCCC2)c2ccccc2n1 | 0
CCC(c1cccs1)N1C(=O)[C@H]2CN(S(=O)(=O)Cc3ccccc3)C[C@H]2C1=O (some centres not stated) | 0
Cc1nc2ccccn2c(=O)c1NC(=O)c1ccc(F)c(F)c1 | 0
COCCOC1CCOC2(CCN(C(=O)c3n[nH]c4ccccc34)CC2)C1 (configuration not stated) | 0
CC(C)c1nc2c(c(-c3ccc(O)cc3)n1)CCN(C(=O)c1ccc(F)cc1)CC2 | 0
CC(=O)N1CC2(CCN(Cc3ccc(Cl)cc3)CC2)Cc2ccccc21 | 0
SMILES | Pf Dd2 growth
CCc1[nH]c2c(CNC(=O)C(C)O)cc(C)cc2c1C (configuration not stated) | 0
N#Cc1ccc(S(=O)(=O)N2CCC(Cc3nc(-c4ccncc4)n[nH]3)C2)cc1 (configuration not stated) | 0
c1ccc(-c2ccc3ncc(Nc4ccc(N5CCOCC5)cc4)n3n2)cc1 | 0
COc1ncccc1-c1ncc2c(n1)OCCN(c1cccc(C(F)(F)F)c1)C2=O | 0
Cc1csc(NC(=O)c2cnc3c(c2)N(C(=O)Cc2ccc(C(C)C)cc2)CCC3)n1 | 7.08µM
CCOc1ccccc1CNC(=O)c1ccc2c(c1)sc1nc(-c3cccc(OC)c3)cn12 | 11.2µM
COc1ccc(CN2CC[C@H]3COC(=O)N3c3cc(F)ccc3C2)cc1 | 0
CCN(C)c1ccnc(N2CC[C@@H]3C[C@H](N4CCOCC4)CC[C@@]3(COC)C2)n1 | 8.91µM
CCc1cccc(C)c1Nc1c(-c2ccccc2)nc2sccn12 | 0
COc1ccc(Cl)cc1CN(C)c1cc(C2CC(N)C2)ncn1 (configuration not stated) | 10µM
C[C@]1(CO)[C@H]2Cc3sc(NC(=O)c4ccco4)nc3[C@@H](CC(=O)Nc3ccccc3)[C@]2(C)CC[C@H]1O | 7.1µM
O=C(NCc1cccc(Cl)c1)c1noc(-c2ccc(F)cc2)n1 | 0
CCOc1ccc(C(=O)NCC(c2ccc3c(c2)OCO3)N2CCOCC2)cc1 (configuration not stated) | 0[0.594 µM]
O=C(NC1CCCN(c2cc(N3CCCC3)ncn2)C1)c1ccco1 (configuration not stated) | 0[5.79 µM]
CCN1CCc2[nH]cnc2C12CCN(C(=O)Cc1c[nH]c(=O)[nH]c1=O)CC2 | 0
CN(Cc1cccnc1)c1nc2c(c(=O)[nH]1)CCN(Cc1ccc(F)cc1)CC2 | 0[5.79 µM]
COc1ccc(-n2c(-c3ccc(C)cc3)cc3c2CC(C)(C)CC3=O)c(OC)c1 | 13µM
